Inconclusive results are not listed. Where a call stands in place of a potency, no number is given. A number with no mark means an inactive call. Calls of active or inactive are those of the source. The call rests on the fitted dose curve; in most records, active means well fitted activation curve with a large enough effect in the signal ratio in the repeat runs (not every such curve was filed as active); inconclusive means weak or mixed curves, or effect the other way; inactive means flat fitted curve, though single readings scatter; the % refers to the signal ratio.
Potency means the concentration at half of the fitted maximal effect.

Chain of Estrogen receptor beta (Homo sapiens) (Q92731 whole entry, looked up): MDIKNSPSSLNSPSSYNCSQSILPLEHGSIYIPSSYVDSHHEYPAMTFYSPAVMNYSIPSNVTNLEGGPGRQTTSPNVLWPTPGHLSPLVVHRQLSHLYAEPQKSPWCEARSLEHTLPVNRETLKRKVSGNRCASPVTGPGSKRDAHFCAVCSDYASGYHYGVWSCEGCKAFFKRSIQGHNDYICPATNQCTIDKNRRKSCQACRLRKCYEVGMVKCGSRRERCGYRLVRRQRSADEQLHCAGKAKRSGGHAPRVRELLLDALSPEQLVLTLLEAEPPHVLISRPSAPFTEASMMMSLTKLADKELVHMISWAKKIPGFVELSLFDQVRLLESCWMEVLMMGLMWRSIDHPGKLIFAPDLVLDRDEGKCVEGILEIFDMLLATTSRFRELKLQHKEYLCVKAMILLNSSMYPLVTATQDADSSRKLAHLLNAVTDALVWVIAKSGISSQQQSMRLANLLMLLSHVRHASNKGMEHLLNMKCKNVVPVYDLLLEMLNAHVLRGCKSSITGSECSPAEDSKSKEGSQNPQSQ

The target in the test is Estrogen receptor beta (Homo sapiens) (UniProt Q92731). Description: qHTS assay to identify small molecule agonists of the estrogen receptor beta (ER-beta) signaling pathway (AID 1259377). The conditions noted are these: ER-beta-UAS-bla HEK293T, beta-lactamase FRET ratio, 16 h; series mostly up to 92.4 µM. An excerpt:
U.S. Tox21 Program National Center for Advancing Translational Sciences [NCATS] NIH Chemical Genomics Center [NCGC] U.S. Environmental Protection Agency [EPA] National Institutes of Environmental Health Sciences [NIEHS] National Toxicology Program [NTP] U.S. Food and Drug Administration [FDA] Tox21 Assay Overview: Estrogen receptor (ER), a nuclear hormone receptor, plays an important role in development, metabolic homeostasis and reproduction. Two subtypes of ER, ER-alpha and ER-beta, have similar expression patterns with some uniqueness in both types. Endocrine disrupting chemicals (EDCs) and their interactions with steroid hormone receptors like ER causes disruption of normal endocrine function. To identify the compounds that activate ER signaling, an ER beta-UAS-bla GripTite cell line (Life technologies, Madison, WI, USA) containing a beta-lactamase reporter gene under the control of an Upstream Activator Sequence (UAS) was used to screen Tox21 10K compound library.
Tox21 Assay Protocol Summary: ER-beta-UAS-bla HEK293T cells were dispensed at 2,000 cells/5 uL of assay medium containing 2% charcoal stripped FBS per well into black wall/clear-bottom 1536-well plates using a Multidrop Combi (ThermoFisher Scientific, Waltham, MA) dispenser. After the assay plates were incubated at a 37C and 5% CO2 for 6 hr, 23 nL of compounds dissolved in DMSO, positive controls or DMSO only was transferred to the assay plate by a Pintool station (Kalypsys, San Diego, CA). The plates were incubated at 37C and 5% CO2 for 16 hr. Then 1 uL of LiveBLAzerTM B/G FRET substrate was added using a BioRAPTR FRD (Flying Reagent Dispenser, Aurora Discovery, San Diego, CA). After the plates were incubated at room temperature for 2 hours, fluorescence intensity was measured by an Envision plate reader (PerkinElmer, Shelton, CT).
As for `Nc1ccc(Oc2ccc(Cl)cc2)cc1`, the Potency result is “inactive”.

Take `[Cl][Pt-2]([Cl])([Cl])[Cl]`: the Potency entry is “inactive”. The same measure, in the same setting: the entry for `CC(C(=O)O)c1ccc2c(c1)[nH]c1ccc(Cl)cc12` (stereo not given) is “inactive”. On the same count and under the same terms, then `O=C(O)Cc1ccccc1Nc1c(Cl)cccc1Cl`, with “inactive”; and `Cc1cc(-n2nc3ccc(Cl)cc3n2)c(O)c(C(C)(C)C)c1`, with “inactive”; and `O=C(/C=C/c1ccc(O)c(O)c1)O[C@@H](C(=O)O)[C@@H](OC(=O)/C=C/c1ccc(O)c(O)c1)C(=O)O`, with “inactive”. On the same count and under the same terms, the entry for `CCCC[P+](C)(CCCC)CCCC` is “inactive”; for `COC(=O)c1ccccc1C` it is “inactive”; for `Clc1sc(Cl)c(Cl)c1Cl` it is “inactive”. For `CN(C)[C@@H](CCOc1cccc2ccccc12)c1ccccc1`, the Potency entry is “inactive”. `Nc1ccc(NCCO)c([N+](=O)[O-])c1`: the Potency result is “inactive”.

In the case of `OCC(F)(F)F`, the Potency entry was “inactive”. As to `COc1cc2nc(N3CCN(C(=O)c4ccco4)CC3)nc(N)c2cc1OC`, the activation is -0.974% [at 19 µM]. On to `NC(=O)c1cccc([N+](=O)[O-])c1`, for which the Potency result is “inactive”.

With `CN(C)Cc1ccccc1O`, the Potency entry is “inactive”. As to `CC1=Nc2ccccc2C1(C)C`, the Potency entry was “inactive”. Take `OCCN1CCN(CCCN2c3ccccc3Sc3ccc(C(F)(F)F)cc32)CC1`: the Potency result is “inactive”. On the same count and under the same terms, then `O=S(=O)(O)c1ccccc1/C=C/c1ccc(-c2ccc(/C=C/c3ccccc3S(=O)(=O)O)cc2)cc1`, with 39.1 µM (active); and `Cc1cc(C(C)(C)C)c(O)c(C)c1Cn1c(=O)n(Cc2c(C)cc(C(C)(C)C)c(O)c2C)c(=O)n(Cc2c(C)cc(C(C)(C)C)c(O)c2C)c1=O`, with “inactive”.

As for `CCCC(=O)OC(C)(C)Cc1ccccc1`, the Potency result was “inactive”.

Consider `CCOC(=O)c1ccc(C2CCC(NC[C@H](O)COc3ccc(O)c(NS(C)(=O)=O)c3)CC2)cc1` (stereo not given in full), for which the Potency result was “inactive”. Still for that read-out and setting: the entry for `S=c1nccc[nH]1` is “inactive”; for `CN1CCCCC1CCN1c2ccccc2Sc2ccc(S(C)=O)cc21` (stereo not given) it is “inactive”; for `COC(=O)c1ccccc1OC` it is “inactive”. Regarding `C=CCn1c(=O)n(CC=C)c(=O)n(CC=C)c1=O`, the Potency entry is “inactive”. Take `C1CCC(SSC2CCCCC2)CC1`: the Potency result was “inactive”. On the same count and under the same terms, then `O=[N+]([O-])c1ccc(O)cc1C(F)(F)F`, with “inactive”; and `C/C=C/C=C/COC(=O)C(C)C`, with “inactive”; and `CCCCC(CC)CN1CN(CC(CC)CCCC)CC(C)(N)C1` (stereo not given), with “inactive”. Still for that read-out and setting: the entry for `O=[N+]([O-])c1cccc(C(F)(F)F)c1` is “inactive”. For the compound `COCCOc1cc2cc(C(=O)NC3CCN(C(C)C)CC3)n(CC(=O)Nc3ccc(Cl)cn3)c2cn1`, the Potency entry was “inactive”. In the case of `COC(C)=O`, the Potency result is “inactive”. Regarding `O=C(/C=C/c1ccccc1)OC/C=C/c1ccccc1`, the Potency entry is “inactive”. Same read-out and setting: the entry for `O=C1NC(=O)[C@@H]2CC=CC[C@H]12` is “inactive”. For the compound `CC(C)(C)CC(C)(C)c1ccc(Nc2ccc(C(C)(C)CC(C)(C)C)cc2)cc1`, the activation was -0.0232% [at 8.39 µM]. Consider `O=C(O)CCN(C1(C(=O)NO)CCCC1)S(=O)(=O)c1ccc(Oc2ccc(F)cc2)cc1`, for which the Potency result is “inactive”.

Consider `CC1(C)[C@@H](O)CC[C@]2(C)[C@H]3C(=O)C=C4[C@@H]5C[C@@](C)(C(=O)O)CC[C@]5(C)CC[C@@]4(C)[C@]3(C)CC[C@@H]12`, for which the Potency entry is “inactive”.

Turning to `CCN1C(=O)c2ccccc2C1Nc1ccc(OCCN2CCCCC2)cc1` (stereo not given), the Potency entry is “inactive”. The same measure, in the same setting: then `CCCC1CCC(=O)CC1`, with “inactive”; and `CC(C)=CCC1=C(O)c2ccccc2C(=O)C1=O`, with “inactive”.

(Values after PubChem BioAssay (Tox21).)
